Here are results for 49 compounds from PubChem BioAssay AID588453 (National Center for Advancing Translational Sciences (NCATS), 2011).

The campaign covered roughly 390,000 compounds. About 4,000 (1%) were called active. Entries that show only a call come without a potency. Inconclusive results (about 4%) are left out. The call rests on the fitted dose curve; in most records, active means well fitted inhibition curve with a large enough effect; inconclusive means small, poorly fitted or top-dose-only effect; inactive means no such curve, though single readings can be large or run the other way. The sample as a whole holds a higher share of actives than the screen did.
Potency means the concentration at half of the fitted maximal effect.

Thioredoxin reductase 1, cytoplasmic (Rattus norvegicus), sequence (O89049 whole entry, looked up): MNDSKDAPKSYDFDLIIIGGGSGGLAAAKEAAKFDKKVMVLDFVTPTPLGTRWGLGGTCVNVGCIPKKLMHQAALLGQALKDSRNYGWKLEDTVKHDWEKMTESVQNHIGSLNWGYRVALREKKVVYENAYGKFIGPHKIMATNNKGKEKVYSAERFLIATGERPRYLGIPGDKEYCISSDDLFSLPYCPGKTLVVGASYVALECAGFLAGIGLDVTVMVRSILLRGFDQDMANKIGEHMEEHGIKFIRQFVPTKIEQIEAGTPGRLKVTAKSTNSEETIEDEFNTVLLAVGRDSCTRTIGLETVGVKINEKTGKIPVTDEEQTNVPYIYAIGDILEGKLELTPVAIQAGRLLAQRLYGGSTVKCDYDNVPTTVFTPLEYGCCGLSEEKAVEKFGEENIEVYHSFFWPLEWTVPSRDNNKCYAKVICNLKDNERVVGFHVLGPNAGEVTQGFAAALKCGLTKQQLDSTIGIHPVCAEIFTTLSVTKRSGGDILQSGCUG

The target in this experiment is Thioredoxin reductase 1, cytoplasmic (Rattus norvegicus) (UniProt O89049). Description: qHTS Assay for Inhibitors of Mammalian Selenoprotein Thioredoxin Reductase 1 (TrxR1): qHTS. Further: nearly all actives have a fitted effect of over 65% in size. The following applies: recombinant rTrxR1, NADPH fluorescence consumption, selenite substrate; series mostly up to 114 µM. The source says:
The selenoprotein thioredoxin reductase (TrxR; EC 1.8.1.9) is a FAD containing homodimeric pyridine nucleotide-disulfide oxidoreductase with many cellular roles. Together with NADPH and its prime substrate thioredoxin (Trx), the enzyme forms the core of the Trx system. The mammalian Trx system exerts a wide spectrum of functions including redox regulation, antioxidant defense, regulation of transcription factors as well as support of cell growth and replication. Many of these functions involve the reduction of Trx, which may subsequently reduce a number of different substrates including ribonucleotide reductase, peroxiredoxins or NFkB. Mammalian TrxR itself also has a broad substrate specificity, reducing both protein and non-protein substrates, including low molecular weight compounds such as dehydroascorbate, lipoic acid, ubiquinone, and juglone. In addition, several drugs in clinical use for anticancer treatment are indeed known to target TrxR1.
This BioAssay is a validation of an NADPH fluorescence-based, dual-purpose qHTS rTrxR1 assay designed to find potential inhibitors and substrates of rTrxR1. For this particular BioAssay, actives are potential inhibitors. See related BioAssay for substrate data deposition.
NIH Molecular Libraries Probe Production Network [MLPCN]
NIH Chemical Genomics Center [NCGC]
Assay Provider: Elias Arner, Karolinska Institute
Assay protocol: 2 uL of reagents (buffer in column 4 as negative control and 90 nM rTrxR1 in columns 1-3 and 5-48) were dispensed into Greiner black solid-bottom 1,536-well assay plates, followed by 1 uL of NADPH (400 uM final concentration) to each well. The plates were centrifuged at 1000 rpm for 15 seconds and subsequently incubated for 5 min at room temperature (~22 deg C) to allow for rTrxR1 reduction. Compounds (23 nL) were then transferred via Kalypsys pin tool equipped with 1536-pin array (10 nL slotted pins, V&P Scientific, San Diego, CA). In addition, a duplicate 2-fold serial dilution of the control compounds auranofin, a known gold-based TrxR1 inhibitor, and juglone (5-hydroxy-1,4-naphthoquinone), a natural TrxR1 substrate, were pin-transferred to columns 2 and 3, respectively. After incubation for 15 min at room temperature (~22 deg C), 1 uL of selenite (400 uM final concentration) were dispensed to each well. The plate was immediately transferred to a ViewLux high-throughput CCD imager (PerkinElmer), wherein kinetic measurements of NADPH fluorescence (Ex 340 nm, Em 450 nm) were acquired (8 minute kinetic read, see Table 1). Read 1 was utilized to assess the capacity of a compound to serve as an rTrxR1 substrate, i.e. a decrease in NADPH fluorescence compared to the no-compound background is an indication of a substrate behavior for that particular compound. For inhibitory activity of a compound, delta values, computed as the difference in fluorescence intensity between the first and last reads of an 8-minute time kinetic window, were used. All reagents were diluted in an assay buffer consisting of 50 mM Tris-HCl, pH 7.5, 2 mM EDTA, and 0.01% Tween-20.
Throughout the screen, reagent bottle and all liquid lines were made light-tight to minimize reagent degradation. All screening operations were performed on a fully integrated robotic system (Kalypsys, San Diego, CA) containing one RX-130 and two RX-90 anthropomorphic robotic arms (Staubli, Duncan, SC). Library plates were screened starting from the lowest and proceeding to the highest concentration, and a 'double-pinning' step of the highest concentration was required to access higher concentrations of compounds. Vehicle-only plates, with DMSO being pin-transferred to the columns 5-48, were inserted uniformly at the beginning and the end of each library in order to monitor and record any shifts in the background, which can be affected by reagent dispensers or loss in enzyme activity over time. […]
In general terms: Quantitative high-throughput screening tests each substance at several concentrations.
For the compound `COc1cn(CC(=O)Nc2cccc(C)c2C)c(CN2CCCCC2)cc1=O`, the Potency result was “inactive”.

On to `COc1ccc(-c2nc3nc(C)cc(C)n3c2Nc2c(C)cccc2C)cc1`, for which the Potency entry was “inactive”. Then `SCc1nc2ccc(Cl)cc2[nH]1`, with “inactive”. Then `Cc1ccc(C=O)cc1Cl`, with “inactive”.

Take `CCC(=O)Nc1cccc(-c2nc3cc(C)ccc3o2)c1`: the Potency result is “inactive”. As for `Cc1ccc(CNS(=O)(=O)c2ccc(-c3cc(C(F)(F)F)on3)s2)cc1`, the entry is “inactive”; as for `CC1CCCCN1Cc1c(O)ccc2c(=O)c(-c3cccc(Cl)c3)c(C(F)(F)F)oc12` (centres undefined), “inactive”. Consider `COc1ccc(-c2oc3ncnc(NCCCO)c3c2-c2ccc(OC)cc2)cc1`, for which the Potency entry is “inactive”. Then `Cc1ccc(C)c(Cn2c(CCCNC(=O)C3CCCCC3)nc3ccccc32)c1`, with “inactive”. Then `Cc1ccc(-c2nn(-c3ccccc3)cc2CN(Cc2ccccc2)C(=O)CCC(=O)O)o1`, with 39.8 µM (active); and `O=C1c2ccccc2C(=O)N1CCOc1ccc(F)cc1`, with “inactive”; and `O=C(CSc1nnc(-c2cccnc2)n1CCc1ccccc1)NCc1ccccc1`, with “inactive”. On to `COc1ccccc1NC(=O)/C=C/C(N)=O`, for which the Potency was 12.6 µM (active). As for `COc1ccc([N+](=O)[O-])cc1NC(=O)COC(=O)/C=C/c1ccco1`, the entry is “inactive”. Then `Cc1nnc(SCC(=O)NCc2cccs2)[nH]c1=O`, with “inactive”; and `O=C(NC(=S)Nc1ccc(Br)cc1F)C1CCCCC1`, with “inactive”. As for `Cc1ccc(-n2ncc3c(N4CCC(C(N)=O)CC4)ncnc32)cc1`, the entry is “inactive”; as for `CCn1c(SCC(=O)NCc2ccco2)nnc1-c1ccc(N)cc1`, “inactive”; as for `COc1ccc(Cn2c(=O)n(-c3ccccc3C)c(=O)c3c4c(sc32)CN(C(C)=O)CC4)cc1`, “inactive”.

Turning to `COc1ccc(/C=C(\NC(=O)c2ccc(OCC(C)C)cc2)C(=O)OCc2ccco2)cc1`, the Potency entry was “inactive”. Turning to `CCCCOc1ccc(C(=O)NO)cc1`, the Potency result is “inactive”.

As to `O=C(NCc1ccccc1)C(=O)NCC(c1ccco1)S(=O)(=O)c1ccc(Cl)cc1` (centres undefined), the Potency result was “inactive”.

On to `CCOc1ccc(C(C)=O)cc1COC(=O)CNC(=O)c1cccs1`, for which the Potency is 22.4 µM (active).

For the compound `CCOc1ccc(NCCC(=O)c2ccc3c(c2)OCO3)cc1`, the Potency is 2.24 µM (active). As for `Cc1ccccc1CN1CCN(CC(=O)NCc2ccccn2)C1=O`, the entry is “inactive”; as for `Cc1ccc2oc(C(=O)Nc3ccc(S(=O)(=O)N4CCCCCC4)cc3)cc(=O)c2c1`, “inactive”; as for `CC1=C/C(=N\OS(=O)(=O)c2ccccc2)C=CC1=O`, 1.78 µM (active). As for `CN(C(=O)CC1C(=O)NCCN1Cc1ccc2ccccc2c1)C1CCOCC1` (centres undefined), the Potency is 39.8 µM (active). As for `CSc1ncc(Cl)c(C(=O)Nc2ccc(S(=O)(=O)N3CCCC(C)C3)cc2)n1` (centres undefined), the entry is “inactive”; as for `NC(=O)C[C@@H]1NC(=O)CNC(=O)c2cc([N+](=O)[O-])cc(I)c2NCCC(C(N)=O)NC1=O` (some centres undefined), “inactive”; as for `CCN(CC)c1ccc(/C=C/c2c(C)cnc3ccc(C)cc23)cc1`, “inactive”. With `C/C(=N\Nc1cccc(C(=O)O)c1)c1ccc2c(c1)Nc1ccccc1S2`, the Potency entry is “inactive”. For `CCN1CCc2nc3sc(C(=O)Nc4ccccc4OC(F)(F)F)c(N)c3cc2C1`, the Potency result was “inactive”. `CC(C)(C)OC(=O)N(Cc1ccco1)S(=O)(=O)c1ccccc1Br`: the Potency entry is “inactive”. Then `Brc1ccc(C2=CC(c3ccco3)n3ncnc3N2)cc1` (centres undefined), with 39.8 µM (active). As for `Cc1ccc(-c2nc(Cn3c(=O)cc(-c4ccccc4)c4c(C)nn(C)c43)c(C)o2)cc1`, the entry is “inactive”; as for `Cc1ccc(C)c(NC(=O)C2Cc3ccccc3CN2C(=O)OCc2ccccc2)c1` (centres undefined), “inactive”.

As for `Cc1ccc(C)n1-c1ccncc1`, the Potency result is “inactive”. With `CCc1ccc(OCCCn2c(CCCNC(=O)C3CCCCC3)nc3ccccc32)cc1`, the Potency result is “inactive”. Then `CCOC(=O)c1ccc(NC2=CC(c3ccc(OCC)cc3)N(c3ccc(C(=O)OCC)cc3)C2=O)cc1` (centres undefined), with “inactive”; and `CCCCC(O)(CCCC)C(=O)NN(C(=O)CCl)c1ccccc1`, with 10 µM (active); and `COc1ccc(CN(Cc2ccccc2)C(=O)c2ccc(O)cc2)cc1COc1ccc(NC(C)=O)cc1`, with “inactive”. As for `O=C(Nc1nsc(-c2ccccc2)n1)c1ccncc1`, the entry is “inactive”; as for `CCc1ccc(CNC(=O)c2cc3cc4ccc(OC)cc4nc3o2)cc1`, “inactive”; as for `O=C(OCc1cc(Cl)ccc1OC(F)F)c1cccnc1`, “inactive”. With `Cc1ccccc1-c1nc(CS(=O)(=O)CC(=O)NC(C)c2ccccc2)c(C)o1` (centres undefined), the Potency result was “inactive”. Regarding `O=c1[nH]c2ccccc2n2c(-c3ccccc3)nnc12`, the Potency is 0.708 µM (active). As to `COc1ccc(-c2nc(CS(=O)CC(=O)NCc3ccccn3)c(C)o2)cc1` (centres undefined), the Potency is 7.08 µM (active). For the compound `COC(=O)c1ccc(NC(=O)CSc2n[nH]c(-c3ccccc3)n2)cc1`, the Potency entry was “inactive”.
